Laboratory results reported in PMC12136788.
Where a chain is given by its changes, count along the chain named. Over roughly 24,000 sequences, “enrichment r” has its median near 0.99; the highest 2% begin near 3.7. For the sample, the highest values were picked, then their nearest neighbours and some sequences at random.

T1: UNK ZnF1-3 (human, UniProt Q9C0B0 31-174)
T1 sequence: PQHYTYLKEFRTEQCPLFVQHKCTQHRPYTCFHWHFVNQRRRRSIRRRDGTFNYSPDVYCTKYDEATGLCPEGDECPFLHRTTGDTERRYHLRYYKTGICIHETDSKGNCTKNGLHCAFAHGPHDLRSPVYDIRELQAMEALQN

B1: chr8:21961785:21961786:+_ENSG00000158863_ENST00000289921|hu_hu|FALSE|FALSE (ssRNA)
RNA: GGGAGUUCUACAGUCCGACGAUCGCACUGAGGAGAGGGGAGGGUCUGUGACUCCCAAACCCUCGAAUAUUUUAUGAAUCUAAGAGUCCAGACGCAGUUCAUCCACGGAGAUCUGCGCCCCGUCCACACCAACACCCACGUUUGCAACAGAGGAUUGAGCAUCA
B2: chr2:216981417:216981418:+_ENSG00000079246_ENST00000392132|hu_hu|hu_hu_hu_mus_True|8_48 (ssRNA)
RNA: GGGAGUUCUACAGUCCGACGAUCCUGAUACUGGUCCUUGCCAGCAAGGGCAUUAUCAGUGCCAUCUGUGCCAUAGAGGACUAACGCAAUCUCAUCCUUGCUCUCCGAAAAUACCUGUCGUUGGACAAACAUGGUUAUCACUUUCAACAGAGGAUUGAGCAUCA
B3: chr7:65705844:65705845:+_ENSG00000169902_ENST00000304842|hu_mus|hu_hu_hu_mus_False|18_108 (ssRNA)
RNA: GGGAGUUCUACAGUCCGACGAUCAAAAGGAUCUUUAUUACAUAAAUAAGGUGCCGGCUCCCCAUGUUUAACAAUGACCUCCAGAAGGAAGGCUUGCAUGGCAGAAUCUAGCACUUCAUCAGUAACACCCGCCUCAUCCAAGCGCAACAGAGGAUUGAGCAUCA
B4: chr18:43795804:43795805:+_ENSG00000152242_ENST00000321319|hu_hu|FALSE|FALSE (ssRNA)
RNA: GGGAGUUCUACAGUCCGACGAUCCUCCUCCAUCUUCAUUUCAGAAUUUCAAGUUAAAUCAUGGAGUAGAGUCUAGGAAAUGAUAUCAAAGAUGCAACAGGAAAGCAACCUGCGCUCCGCGGCGACUCCGUGCCUUCUCGCUCGCAACAGAGGAUUGAGCAUCA
B5: chr11:100882373:100882374:+_ENSMUSG00000019302_ENSMUST00000044721|mus_mus|mus_mus_mus_hu_True|38_108 (ssRNA)
RNA: GGGAGUUCUACAGUCCGACGAUCUUCCUGGUUAGUGUUGAUUUCCUUCAGUUCAUUUUCAAUCUUCUCAAAAUUGGCCUCUAAGUCAAUCAUGUCCCGAGGGAAGGGAACCUCUGGGUUUUCACCGGUGUCCAUAAUCGGAAUCAACAGAGGAUUGAGCAUCA
B6: chr2:49628383:49628384:+_ENSMUSG00000026764_ENSMUST00000028102|mus_mus|FALSE|FALSE (ssRNA)
RNA: GGGAGUUCUACAGUCCGACGAUCUUGGUACUGACGGGGUUUGCAGACUUGCCCUGCAAAGGACCCCUCCAUCAGACUCCAAUAGCAGCCAACAGUGGCAACAACAUGAAACAAAGUGAACACAGGUAAACACAAAAUCAUCUUCAACAGAGGAUUGAGCAUCA
B7: chr18:33597908:33597909:-_ENSMUSG00000042834_ENSMUST00000171533|mus_hu|FALSE|FALSE (ssRNA)
RNA: GGGAGUUCUACAGUCCGACGAUCCAUCAAAAGAGUACAUGGAUAAAAUAUAGAGAUAUACAGACAAUUGAUGAACAUAAACUACUAGGUUUGUUACAUCUAAAUGAAAAAAAAGGUGGGGGGGGGACUCUCAGCCUCUGCAAGCAACAGAGGAUUGAGCAUCA
B8: chr1:46159212:46159213:+_ENSG00000159596_ENST00000372025|hu_mus|hu_hu_hu_mus_True|28_48 (ssRNA)
RNA: GGGAGUUCUACAGUCCGACGAUCUCUGAUCCCUCCCAAGAAAGCUAGGAAACCGGCUCCAUAAGCCAUCUGAGUGAAAGCUAGGACGGGAAUAUAAGACUUUGUUAUCAGCAUGACAAGUGGGGGAGCAGUAAAGGGGAUUAACAACAGAGGAUUGAGCAUCA
B9: chr1:46159212:46159213:+_ENSG00000159596_ENST00000372025|hu_mus|hu_hu_hu_mus_True|1_28 (ssRNA)
RNA: B8 RNA with A90G, A143G
B10: chr18:33597908:33597909:-_ENSMUSG00000042834_ENSMUST00000171533|mus_hu|motif|central (ssRNA)
RNA: B7 RNA with U82G, A83G, U85G, A86G
B11: chr12:51141157:51141158:+_ENSG00000066084_ENST00000301180|hu_mus|FALSE|FALSE (ssRNA)
RNA: GGGAGUUCUACAGUCCGACGAUCUCAAAGAAAAGCAACAGAAAAUAAAAAAAAAAAAAGAAGUAGUCAUUACCAGAAGGAGGAAAAGACUAGAAGCCUGGGCAAGGCAUGAAGGUGUCUGCUGCAAUUUCAGUACUCGGGACACAACAGAGGAUUGAGCAUCA
B12: chr1:46159212:46159213:+_ENSG00000159596_ENST00000372025|hu_mus|hu_hu_hu_mus_True|28_108 (ssRNA)
RNA: B8 RNA with U33A, A90G
B13: chr19:16212804:16212805:+_ENSG00000167460_ENST00000300933|hu_mus|hu_hu_hu_mus_False|88_108 (ssRNA)
RNA: GGGAGUUCUACAGUCCGACGAUCAACAAAUAUGCAAUGAAGGAAAGCAUCAAGGAUGAACAGCAUUAAAGCUCAGUCAGAAGGCACAUGGGCAACAAUGAUCACCCCAGCAUUCUCGCUUGGAAUGCUUAAAGACAAUCUGUUCAACAGAGGAUUGAGCAUCA
B14: chr1:46159212:46159213:+_ENSG00000159596_ENST00000372025|hu_mus|hu_hu_hu_mus_True|28_58 (ssRNA)
RNA: B8 RNA with G83A, G84U, C86U, A90G
B15: chr9:122046315:122046316:+_ENSMUSG00000038145_ENSMUST00000120173|mus_hu|FALSE|FALSE (ssRNA)
RNA: GGGAGUUCUACAGUCCGACGAUCUAGUUUGGUCUGGGUGUCAAUAACUUCAUAAAGGCGGACGAUGUUAGGAUGCUGCACUAGUUUCAUGCAUCUCACUUCCUGGAAAAGAUGACCAGUAGCUAGAGUGUCCAGUUUUGUCUUCAACAGAGGAUUGAGCAUCA
B16: 104520116_104520236_3471_3pUTR_ENSMUSG00000027175_ENSMUST00000111118|mouse|control|control (ssRNA)
RNA: GGGAGUUCUACAGUCCGACGAUCAAGUUAAAAUUCCAGCCUAUGUGAAAAGAGAUACAAUUUAACACAGGUGACAGGACGCUCUGCUGUUAGUUUCCCUACAUCAAAGACUAUUCCAGUACAAUGAACAGGAGGGUUUGGAAGCAACAGAGGAUUGAGCAUCA

Each binder was assayed against T1, UNK ZnF1-3 (assay: nsRBNS (natural sequence RNA bind-n-seq); RBNS binding buffer (assumed for nsRBNS): 25 mM Tris pH 7.5, 150 mM KCl, 3 mM MgCl2, 0.01% Triton X-100, 500 ug/ml BSA, 20 U/ml SUPERase-In, 4 C; UNK is unkempt and MSI1 is Musashi-1; names of the RNAs are library labels; protein concentration not given here; high values mean tight binding).

Compared with B1, B2 is lower in binding signal: 1.03 enrichment R for the first, 0.64 enrichment R for the second.

First: B3
Second: B4
The binding signal of the first is lower: 0.624 enrichment R for the first, 0.921 enrichment R for the second.

Going from B5 to B6, the binding signal rises from 0.664 enrichment R to 0.994 enrichment R.

First: B7
Second: B8
The binding signal of the first is higher: 13.4 enrichment R for the first, 1.5 enrichment R for the second.

Going from B9 to B10, the binding signal rises from 3.95 enrichment R to 6.29 enrichment R.

First: B11
Second: B12
The binding signal of the first is higher: 4.07 enrichment R for the first, 1.36 enrichment R for the second.

First: B13
Second: B14
The binding signal of the first is higher: 1.33 enrichment R for the first, 1.32 enrichment R for the second.

Going from B15 to B16, the binding signal rises from 0.873 enrichment R to 1.5 enrichment R.
